CHT PAM: allosteric activators of human choline transporter CHT; Q9GZV3; CHT-expressing cells, membrane potential dye, choline EC20; active compounds read high; LV-AA mutant CHT in HEK293 cells; B-score at 10 µM; 0.49% of 310,000 active;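 active = initial fluorescence not abnormally high and integrated response B-score, plate-corrected, over 3 SD above library mean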
PGE2 EP2 inh: blocks the human prostaglandin E2 receptor EP2 | AID 1422 | inhibition, % at 25 µM | 0.52% of 260,000 active | P43116 | C6 glioma cells expressing human EP2, cAMP TR-FRET; cells stimulated with saturating PGE2;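 active = percent inhibition above 40 after rounding to a whole number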;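 note: rat C6 glioma host cells with rolipram phosphodiesterase inhibitor present; the protocol text gives 20 µM as final concentration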
Target sequence (P43116 whole entry, looked up): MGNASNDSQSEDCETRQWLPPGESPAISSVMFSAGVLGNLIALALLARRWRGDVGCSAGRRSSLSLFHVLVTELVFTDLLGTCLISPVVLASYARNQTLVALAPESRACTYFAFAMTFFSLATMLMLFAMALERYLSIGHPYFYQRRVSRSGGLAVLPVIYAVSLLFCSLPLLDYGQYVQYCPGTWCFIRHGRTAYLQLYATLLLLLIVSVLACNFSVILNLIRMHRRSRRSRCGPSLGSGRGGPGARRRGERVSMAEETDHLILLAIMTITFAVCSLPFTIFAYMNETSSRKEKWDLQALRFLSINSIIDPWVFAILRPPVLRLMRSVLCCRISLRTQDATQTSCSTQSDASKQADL
CHT block: inhibitors of human choline transporter CHT; B-score at 10 µM; 0.86% of 310,000 active; Q9GZV3; AID 488975; CHT-expressing cells, membrane potential dye, choline response; active compounds read low;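 active = B-score over 3 SD under the library average, and starting fluorescence ratio not unusually high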;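 note: choline stimulus applied at its EC90 after an EC20 pre-addition; B-score computed on integrated fluorescence ratio after choline addition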
EP2 modulator: modulators of human EP2 prostaglandin E2 receptor | P43116 | EP2-expressing cells, cAMP HTRF FRET, PGE2 co-stimulation | induction, % at 25 µM | 0.83% of 260,000 active | AID 940;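 active = compounds whose cAMP rise, as percent of the full-agonist control response, exceeds 60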;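 note: rat C6 glioma line stably carrying human EP2 under a CMV promoter; the protocol text gives 20 µM as final concentration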
Numbers stand for hits; – = inactive; · = not tested or not shown; ! = not active in a repeat. This is a sample that favours compounds with a hit; in the whole collection about 2.1% have one here.

SMILES	CHT PAM	PGE2 EP2 inh	CHT block	EP2 modulator
S=C1NCN2CCN(CC2)CNC(=S)C(=S)NCN2CCN(CC2)CNC1=S	·	48	·	–
FC(F)(F)c1cccc(N2CCN(Cc3nnnn3C3CCCCC3)CC2)c1	·	–	·	–
C=C(C)CSc1nc2c(c(=O)n(C)c(=O)n2C)n1Cc1ccc(Cl)cc1	·	–	·	61
Cc1ccc2cc(C)c3nn(CCNC(=O)c4cc(C)no4)c(=O)n3c2c1	·	–	·	–
O=C(CCc1c[nH]c2ccccc12)OCC(=O)c1ccc(Cl)cc1	·	–	·	–
Cc1cc(Cl)ccc1OCCCC(=O)N1CCc2ccccc2C1	·	–	·	–
COC(=O)/C(=C\c1ccc(-c2cc(Cl)ccc2Cl)o1)C(C)=O	·	50	·	–
COc1ccc(CCC(=O)N2CCc3ccccc32)cc1	–	–	–	–
S=c1[nH]nc(-c2cccc(Br)c2)o1	–	53	–	–
Cc1noc(C)c1COC(=O)COc1cccc2c1OC(C)(C)C2	–	–	–	65
CC(C)Cn1c(=O)[nH]c(=O)c2c(C(F)(F)F)cc(-c3ccccc3)nc21	–	–	–	65.7
C[C@@]12CCC(=O)C=C1CC[C@H]1[C@H]2[C@@H](O)C[C@]2(C)[C@@H]1CC[C@@]2(O)C(=O)COC(=O)C1CCCC1	·	50	·	–
O=C(O)c1cc(-c2cccnc2)nc2ccc(Br)cc12	–	–	–	–
CC1CCC(C(C)C)C(OC(=O)Cn2c(-c3ccc(Br)cc3)[n+](C)c3ccccc32)C1 (configuration not stated)	–	–	–	–
Cc1ccc2nc(-c3ccc(O)cc3)c(NCC3CCCO3)n2c1 (configuration not stated)	·	–	·	–
Clc1ncc(CN2CCN(c3ccccc3)CC2)s1	–	–	–	–
CCC(=O)Nc1cccc(NC(=O)c2ccc([N+](=O)[O-])o2)c1	·	98	·	–
COc1cc2[nH]c(=O)c(C(=O)Nc3ccccc3)c(O)c2cc1OC	·	–	·	–
CCOC(=O)c1ccc(NC(=O)CSc2nc3cc4c(cc3cc2C#N)OCCO4)cc1	·	–	·	83
O=S(=O)(NCc1c(Cl)cccc1Oc1ccccc1)c1ccccc1	–	–	–	–
C=Cn1ncc(CN(Cc2ccccc2)C2CC(C)(C)NC(C)(C)C2)c1C	·	–	·	–
CCc1ccc2[nH]c(=O)c(CN(Cc3ccccc3OC)Cc3nnnn3C(C)(C)CC)cc2c1	·	–	·	61.4
C#CCOc1c(Cl)cc(/C=C2\C(=O)NC(=O)N(c3ccccc3)C2=O)cc1OC	·	–	·	–
Cc1cc(-c2[nH]nc3c2C(c2ccc(C(F)(F)F)cc2)C(C#N)=C(N)O3)c(C)s1 (configuration not stated)	·	–	·	61
CN(C)CCC[C@@H]1c2ccccc2Oc2ccc(C(F)(F)F)cc21	·	58	·	–
SMILES	CHT PAM	PGE2 EP2 inh	CHT block	EP2 modulator
Nc1nc2c(s1)CCc1c-2cnn1-c1ccccc1	–	40.0	–	–
CCN(CC)C(=O)Cn1nc(C)n2c(cc3sccc32)c1=O	·	·	·	–
Cc1cc2nc(CCN3CCOCC3)n(S(=O)(=O)c3ccc(C(C)(C)C)cc3)c2cc1C	–	–	–	61.4
N#Cc1cc2cc3c(cc2nc1SCC(=O)NCc1ccccc1)OCCO3	·	43	·	–
CC(C)(C)c1cc(C(=O)N2C3CCC2CC(c2ccc(F)cc2)C3)n[nH]1 (configuration not stated)	·	·	·	–
Cc1cc(C)c2c(c1)-c1cc(C)nn1C(c1ccc3c(c1)OCO3)N2 (configuration not stated)	–	–	–	64
O=C(Nc1ccc(-c2nc3ccccc3o2)cc1)c1cccnc1	–	58!	–	–
CCCOC(=O)Cc1n[nH]c(=O)[nH]c1=O	–	–	–	–
Fc1ccc(-c2nc3ccccc3[nH]2)cc1	–	–	–	–
CN1CCC[C@H](C(=O)OCC(=O)[C@]2(O)CC[C@@H]3[C@H]4CCC5=CC(=O)CC[C@@]5(C)[C@@H]4[C@@H](O)C[C@]32C)C1	·	53	·	–
Cc1ccc(S(=O)(=O)NCc2c(Cl)cccc2Oc2ccccc2)cc1	–	–	–	69
Clc1nssc1=Nc1ccc(Br)cc1	·	–	·	–
CCOC(=O)c1c(C)nc2sc3c(=O)n(-c4ccc(C(C)=O)cc4)cnc3c2c1-c1ccc(OC)cc1	–	–	–	–
COc1cccc(C2(NC(=O)c3c(-c4ccncc4)noc3C)CCCC2)c1	·	–	·	–
COc1ccc(/C=C/C2=CC(C)(C)NC(=S)N2)cc1OC	–	–	–	–
O=C(Nc1ccc(-c2noc(CCc3ccccc3)n2)cc1)c1cccnc1	–	76	–	–
COCc1nnc(NC(=O)c2ccc(C(C)(C)C)cc2)s1	·	–	·	–
O=C1CNC(=S)N1CCc1ccccc1Cl	–	–	-5.1	–
